An excerpt weighted towards active compounds, which were near 7.7% of everything screened.
FMDV antiviral = High Throughput Screening for Foot and Mouth Disease Virus Antivirals. FMDV antiviral cell-based qHTS. Potency, µM (doses to about 57.9 µM), without a hit: at the highest dose activity change, negative = inhibition, usual class: inhibitors. 410,000 tested, 1.2% active. AID 1159524, 2015; calls by dose curve; tested in HEK293T cells; also: read-out not given here; potency is read from the fitted curve at half-maximal effect; nearly all actives have a fitted effect of over 45% in size
HCMV antiviral = qHTS Assay for inhibitors of the human cytomegalovirus (HCMV) | HFF cells, HCMV-luciferase reporter, 72 h; active compounds read low | activity change, negative = inhibition, % at 57.5 µM | 410,000 tested, 4.5% active | AID 1259415, 2018; in the data active = activity change below about -60%; inconclusive = no clear call, values can overlap the other calls; inactive = above about -39%
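Two-dose cell screen: HFF monolayers treated with compounds and infected with luciferase-expressing HCMV at 1 PFU/cell, 72 h at 37C, then lysed for luciferase measurement.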
Sm TGR inh = qHTS Assay for the Inhibitors of Schistosoma Mansoni Peroxiredoxins | Schistosoma mansoni thioredoxin glutathione reductase (TGR), Q962Y6 | purified TGR, DTNB reduction, TNB absorbance 405 nm | Potency, µM (doses to about 114 µM), for inactives: top-dose activity change, negative = inhibition, usual class: inhibitors | 360,000 tested, 3% active | AID 485364, 2010; also: potency is read from the fitted curve at half-maximal effect; nearly all actives have a fitted effect of over 60% in size
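Kinetic colorimetric format: TGR-catalysed, NADPH-driven DTNB reduction monitored via TNB absorbance. Enzyme dispensed at 20 nM; compound exposure 15 min at room temperature before reaction start.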
RE007 growth inh = qHTS Assay for Inhibitors of the HIV-1 protein Vpr | S. pombe RE007 Vpr strain, BacTiter-Glo ATP luminescence, 24 h | Potency, µM (doses to about 92.2 µM), without a hit: at the top dose activity change, negative = less growth, usual class: inhibitors | 360,000 tested, 0.21% active; active = well fitted falling curve with a large enough effect; inconclusive = small, poorly fitted or top-dose-only effect; inactive = no such curve, though single readings can be large or run the other way; also: potency is read from the fitted curve at half-maximal effect; nearly all actives have a fitted effect of over 50% in size
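Fission yeast strain RE007, carrying one chromosomally integrated HIV-1 vpr copy, was seeded at OD 0.01 in PMG+AL medium with 23 nL pinned compound. After 24 h at 30 °C and 99% humidity, viability was read by BacTiter-Glo luminescence.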
FBPA Giardia inh = qHTS Assay for Inhibitors of Fructose-1,6-bisphosphate Aldolase from Giardia Lamblia; purified Giardia FBPA; Potency, µM (highest dose often 59.6 µM), for the others: top-dose activity, negative = inhibition, hits mostly inhibitors; 290,000 tested, 0.71% active; AID 2451, 2010; also: potency is read from the fitted curve at half-maximal effect; nearly all actives have a fitted effect of over 55% in size
Target sequence (A8B2U2 whole entry, looked up): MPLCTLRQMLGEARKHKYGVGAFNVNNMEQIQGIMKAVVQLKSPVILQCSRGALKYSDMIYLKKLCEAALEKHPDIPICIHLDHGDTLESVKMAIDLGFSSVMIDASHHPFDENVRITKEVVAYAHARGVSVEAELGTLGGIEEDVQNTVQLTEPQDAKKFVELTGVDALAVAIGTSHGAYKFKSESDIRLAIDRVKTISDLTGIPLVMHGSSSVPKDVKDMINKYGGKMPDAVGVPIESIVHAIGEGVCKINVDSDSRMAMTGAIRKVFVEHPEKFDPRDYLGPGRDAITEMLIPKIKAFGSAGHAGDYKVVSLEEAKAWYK
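40 nM FBPA preincubated 10 min at RT with compound (up to 57.5 uM final), then substrate plus GAPDH/TPI/NAD/arsenate coupling and diaphorase/resazurin added. Fluorescence read after 20 min at RT, 525/598 nm.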
Tb PYK inh = qHTS of Trypanosoma Brucei Inhibitors | Potency, µM (doses to about 76.8 µM), without a hit: at the top dose activity, negative = inhibition, actives largely listed as inhibitors | 410,000 tested, 0.12% active | TbPYK enzyme, Kinase-Glo Plus ATP luminescence, 45 min | AID 624173, 2012 | pyruvate kinase (Trypanosoma brucei), Q57TT1; also: potency is read from the fitted curve at half-maximal effect; nearly all actives have a fitted effect of over 50% in size
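Activity of T. brucei pyruvate kinase was followed by Kinase-Glo Plus luminescence after the enzyme reacted 45 min at room temperature with 130 uM ADP (final) and substrate. Test compounds were added before ADP at multiple concentrations.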
Numbers without * were called inactive; u = inconclusive; x = no result shown; + = active, no number; ! = not confirmed by another sample; [ ] = another dose, or the depositor's remark. Unless noted, calls follow the shape of the dose curve; as a rule, active = well fitted curve in the direction sought with a large enough effect; inconclusive = small, poorly fitted or top-dose-only effect, or another doubt; inactive = no such curve, though single readings can be large; an effect the other way counts as inactive or inconclusive. % is scaled to controls: 0 for no effect and ±100 for the full control effect.

SMILES | FMDV antiviral | HCMV antiviral | Sm TGR inh | RE007 growth inh | FBPA Giardia inh | Tb PYK inh
CSC1=NC(C(Cl)(Cl)Cl)N=C(c2ccc(C)cc2)N1 (centres undefined) | -22% | -71* | -15% | 16% | -19% | 4%
COc1ccc(O[C@H]2C=C[C@@H](c3ccccc3)O[C@H]2COC(=O)CC/C(C)=N\O[C@@H](C)CN2CCCCc3nc(C)c(C)cc32)cc1 | x | x | x | x | 0%[12.9 µM] | x
O=C(NN=Cc1ccccc1O)C(O)(c1ccccc1)c1ccccc1 | 2% | 2 | x | 0% | x | -5%
CN(CC1COCCO1)C(=O)c1cnn(-c2ncc3c(n2)-c2ccccc2CC3)c1C1CC1 (centres undefined) | 35% | x | x | x | x | x
COc1cc2c(c(OC)c1OC)-c1ccc(OC)c(=O)cc1C(NC(C)=O)CC2 (centres undefined) | -5% | -87* | -7% | 1% | -11% | 1%
CC(C)C[C@H](NC(=O)[C@H](Cc1c[nH]c2ccccc12)NC(=O)[C@H](CCCCN)NC(=O)CNC(=O)[C@H](CC(C)C)NC(=O)[C@H](CO)NC(=O)[C@@H](N)Cc1cnc[nH]1)C(=O)NCC(=O)N[C@@H](Cc1cnc[nH]1)C(=O)N1CCC[C@H]1C(=O)N[C@@H](CC(=O)O)C(=O)N[C@@H](CCCCN)C(=O)N[C@@H](Cc1ccccc1)C(=O)O | x | x | x | x | 0% | x
O=C(Cc1ccc(S(=O)(=O)N2CCOCC2)s1)Nc1cc(C(F)(F)F)cc(C(F)(F)F)c1 | 0% | -80* | 2% | -8% | x | 1%
O=C(COC(=O)c1ccccc1Nc1ccc(SC(F)F)cc1)NC1CC1 | 3% | -71* | -1% | -17% | -2% | 4%
COc1ccc(N2C(=O)C(Cl)=C(Nc3ccccc3OC)C2=O)cc1 | 24% | 26 | -1% | 9% | -5% | -6%
CC(=O)Oc1ccccc1C(=O)NC(C)CCc1ccccc1 (centres undefined) | 25µM* | -9 | 0% | 42% | 5% | 3%
Cc1ccc(OCC(=O)c2cc(C)n(C3CC3)c2C)c([N+](=O)[O-])n1 | 23% | -64* | -34% | -2% | -2% | -9%
O=[N+]([O-])c1ccc(N2CCc3ccccc3C2)cc1 | 34% | -102* | 2% | -27% | -7% | 0%
O=C(Nc1cccc(F)c1)C1CCN(c2nc3ccccc3[nH]2)CC1 | -11% | + | 3% | x | x | 0%[15.4 µM]
CCOC(=O)C1CCN(C(=O)c2ccc3c(c2)sc2nc(-c4ccccc4)cn23)CC1 | -29% | x | 5% | x | x | -4%
CN1C(=O)Cc2cc(S(=O)(=O)CCC(=O)Nc3ccc(Cl)cc3)ccc21 | 30% | -7 | 3% | x | x | 3%
COc1ccccc1NC(=S)NC1CC2CCC1C2 (centres undefined) | 54% | u | -13% | 9% | -1% | -2%
CN(C)S(=O)(=O)n1cc(/C=C(\NC(=O)c2ccccc2F)C(=O)N2CCCCC2)c2ccccc21 | -9% | -97* | x | 1% | x | -11%
CC(=O)Nc1nnc(SCc2cc(=O)c3cccc(Cl)c3[nH]2)s1 | -23% | 28 | -4% | x | x | -7%
CCOc1cc(CNc2ccc(O)cc2)cc(Br)c1OCc1ccccc1F | -26% | x | -15% | u | u | u
O=C(O)CCc1ccc(-c2ccc(Cl)cc2)n1-c1cccc(C(F)(F)F)c1 | -10% | 18 | 25µM* | x | x | -17%
CCOc1ccccc1CN1CCNC(=O)C1CC(=O)NC1CCCCCCC1 (centres undefined) | 11% | -62* | x | -17% | x | 0%
CC(C)CCNC(=O)[C@@H](c1ccccc1)N1Cc2ccccc2C1=O | 43% | -1 | 2% | x | x | -11%
COCCNC(=O)C1(CC(C)C)C=CCN1C(=O)c1ccccc1 (centres undefined) | x | x | x | x | 3% | x
O=C(Nc1nc2ccc(F)cc2s1)c1cccc(S(=O)(=O)N2CCc3ccccc32)c1 | 0% | -13 | u | 5% | 2% | -2%
CC(C(=O)c1ccc(-c2ccccc2)cc1)[n+]1ccccc1 (centres undefined) | -21% | -97* | 1% | -17% | 2% | -10%
SMILES | FMDV antiviral | HCMV antiviral | Sm TGR inh | RE007 growth inh | FBPA Giardia inh | Tb PYK inh
O=C(CN1C(=O)CCc2cc(S(=O)(=O)N3CCOCC3)ccc21)NCc1ccc(F)cc1 | 7% | 5 | -16% | x | x | -4%
CC(C)CN1CCCC2(CCN(C(=O)c3cnccn3)CC2)C1 | -12% | x | x | x | 2% | -3%
COc1ccc(C(=O)NCCn2cc(SCC(=O)Nc3ccc(F)cc3)c3ccccc32)cc1 | u | 0 | 11% | x | x | 0%
COc1ccc(-c2csc(NC(=O)c3cccc(N4C(=O)CCC4=O)c3)n2)cc1OC | -18% | 5 | 0% | -12% | x | 1%
O=C(CN(Cc1ccco1)C(=O)c1ccc([N+](=O)[O-])cc1)Nc1ccccc1C(F)(F)F | -5% | 29 | 20µM* | 4% | x | -8%
COc1ccc(S(=O)(=O)N2CCN=C2SCc2cccc(C)c2)cc1 | u | -75* | 1% | 2% | 2% | 1%
O=C1CC(C(=O)O)S/C(=N\NC(=O)c2ccccc2)N1 (centres undefined) | 4% | -82* | 7% | 3% | u | -5%
COc1ccccc1-c1nc(S(=O)(=O)c2ccc(Cl)cc2)c(N(C)C)o1 | x | -8 | u | 2% | -22% | 13%
CC(C)CNc1cccc2c1S(=O)(=O)N[C@@H](C)CO2 | x | 8 | x | x | x | x
CC(=O)c1cc(F)c(N2CCOCC2)cc1C | x | 2 | -21% | -4% | 3% | 0%
COCCn1nnnc1CN(CCCN1CCOCC1)Cc1cc2c(C)ccc(C)c2[nH]c1=O | -11% | 42 | 13µM* | -10% | -1% | -2%
COC(=O)[C@H](Cc1ccccc1)NC(=O)C/C=C\[C@@H](C)[C@@H](CO)OC | x | x | x | x | -1%[12.9 µM] | x
Cc1cc(C)n2nc(N)nc2n1 | -16% | -37 | x | 12% | x | 2%
Cc1ccc(-c2nc3c(c(=O)[nH]c(=O)n3Cc3ccccc3)n2Cc2ccccc2)o1 | u | u | 18µM* | -3% | -18% | -6%
Cc1nc(S(=O)(=O)c2ccc(Cl)cc2)c(N(C)C)o1 | 10% | 0 | 10µM* | 1% | -4% | -4%
COC(=O)c1ccc(-c2nc(O)c(C)s2)cc1 | 8% | -65* | x | -25% | -8% | -16%
CN(CC1CCCCC1)[C@H]1CC[C@@]23CCCN2C(=O)CCC[C@H]3[C@H]1Cc1ccccc1 | x | -20 | x | x | x | x
C=C(C)COc1ccc2oc(C)c(C(=O)OCCOC)c2c1 | -14% | -15 | -23%[11.4 µM] | u | 4% | 8%
OB(O)c1ccc(Br)cc1 | x | x | x | x | 6% | x

Screens (PubChem BioAssay)
